Source: PubChem BioAssay
Fam108B counter: counter-screen for RBBP9 inhibitors: inhibitors of mouse Fam108B; recombinant Fam108B, FP-Rh probe fluorescence polarization; inhibition, % at 9.51 µM; 300,000 tested, 0.33% active;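 active means inhibition above the screen mean inhibition plus 3 SD, computed separately per campaign, cut at about 18% in these data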;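 further: inhibitors lower polarization as less probe binds the enzyme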
LYPLA2 inh: blocks human lysophospholipase 2, a PME1 counter-screen; O95372; recombinant LYPLA2, FP-Rh probe fluorescence polarization; inhibition, % at 5.9 µM; 320,000 tested, 0.38% active; AID 2177;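 active means inhibition above the screen-wide mean plus 3 SD, limit set per campaign, cut at about 26% in these data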
GSTO1 counter: GSTO1 inhibition, counter-screen for RBBP9 inhibitors; 300,000 tested, 1.1% active; recombinant GSTO1, activity-based probe fluorescence polarization; inhibition, % at 5.96 µM; P78417;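 active means inhibition above the campaign mean inhibition plus 3 SD, cut at about 35% in these data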
PAD4 FP inh: inhibitors of human PAD4; inhibition, % at 6.36 µM; recombinant PAD4, RCA probe fluorescence polarization; Q9UM07; 330,000 tested, 0.41% active; AID 485272;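 active means percent inhibition above a cutoff equal to the mean of all tested compounds plus 3 SD, cut at about 15% in these data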
Target sequence (Q9UM07 whole entry, looked up): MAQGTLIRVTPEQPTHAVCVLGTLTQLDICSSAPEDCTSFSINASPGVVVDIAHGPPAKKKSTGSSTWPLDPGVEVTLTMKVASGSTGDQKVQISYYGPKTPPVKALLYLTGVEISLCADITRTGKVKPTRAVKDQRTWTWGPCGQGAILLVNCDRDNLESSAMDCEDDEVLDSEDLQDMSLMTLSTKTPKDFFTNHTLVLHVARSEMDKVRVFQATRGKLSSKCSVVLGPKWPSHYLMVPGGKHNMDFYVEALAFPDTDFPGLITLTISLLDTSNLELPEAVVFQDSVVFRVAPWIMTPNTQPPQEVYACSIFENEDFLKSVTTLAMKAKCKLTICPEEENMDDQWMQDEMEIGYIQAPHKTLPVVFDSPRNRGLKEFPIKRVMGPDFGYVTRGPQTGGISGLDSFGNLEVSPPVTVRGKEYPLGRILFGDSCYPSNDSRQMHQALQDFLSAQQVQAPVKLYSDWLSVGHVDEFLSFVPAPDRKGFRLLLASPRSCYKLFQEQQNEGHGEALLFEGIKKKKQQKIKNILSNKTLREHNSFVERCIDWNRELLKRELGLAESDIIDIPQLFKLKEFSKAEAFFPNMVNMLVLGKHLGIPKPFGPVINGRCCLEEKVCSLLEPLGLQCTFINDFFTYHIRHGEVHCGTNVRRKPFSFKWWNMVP
PME-1 inh: PME-1 (human) inhibition | Q9Y570 | recombinant PME-1, FP-Rh probe fluorescence polarization | inhibition, % at 5.9 µM | 320,000 tested, 0.53% active | AID 2130;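 active means inhibition above the campaign mean of all compounds plus 3 SD, cut at about 26% in these data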;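 further: competitive labeling of PME-1 active site by serine hydrolase directed probe; inhibitors block probe labeling so polarization falls and inhibition rises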
LYPLA1 counter: LYPLA1 (human) inhibition in PME1 counter-screen. recombinant LYPLA1, FP-Rh probe fluorescence polarization. inhibition, % at 5.9 µM. 320,000 tested, 0.16% active. AID 2174;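 active means inhibition above the mean of all tested compounds plus 3 SD, set per campaign, cut at about 14% in these data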;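 further: inhibitors block serine hydrolase probe labeling of LYPLA1 so polarization falls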
PAD4 confirm: confirmation of human PAD4 inhibitors; AID 488796; shares compounds with PAD4 FP inh; inhibition, % at 6.36 µM; 1,200 tested, 28% active; recombinant PAD4, RCA probe fluorescence polarization;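 active means mean inhibition across replicates above the hit cutoff set by the earlier primary screen, cut at about 15% in these data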;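 further: inhibitors block active-site labeling by the probe so polarization falls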
Of the large screens only hits and unclear results are named; the others gave an inactive call (follow-up assays come after a bar, where shown). Compounds with a hit are over-represented: about 1.8% of the library has one in this group of screens.

OCC[C@H]1C[C@@H](O)[C@H](O)[C@@]2(Cc3ccccc3CO2)O1	none
N#CC(C#N)=C1C=C2C=C(N3CCCCC3)CCC2CC1 (centres undefined)	PAD4 FP inh 49.0 | PAD4 confirm 21.1
CC(=O)Nc1nc(=O)c2ccccc2s1	none
COc1ccc(/C=N/NC(=O)c2ccc(F)cc2)cc1CN1CCc2cc(OC)c(OC)cc2C1C (centres undefined)	none
CN1CC[C@]2(CCN3CCc4c(oc5ccccc45)[C@@H]3C2)N(C)C1=O	none
Cc1noc(C)c1C(=O)OCC(=O)Nc1cccc(S(N)(=O)=O)c1	none
O=[N+]([O-])c1cc(Br)c(Nc2ccccc2)c([N+](=O)[O-])c1	PAD4 FP inh 18.2 | PAD4 confirm 19.8
CC(=O)N1CC[n+]2c(-c3ccc(Cl)cc3)csc21	PAD4 FP inh 22 | PAD4 confirm inactive
CCC(=O)Oc1ccc(-c2cnc3ccccc3n2)cc1	PAD4 FP inh 19.7 | PAD4 confirm inactive
C(=N\C(/N=C/c1ccco1)c1ccco1)/c1ccco1	none
CC(=O)N1CCN(c2ccc(N)cc2)CC1	PAD4 FP inh 25.0 (no result: Fam108B counter, GSTO1 counter) | PAD4 confirm inactive
CCOc1ccnc2c1c(=O)n(Cc1cc(OC)cc(OC)c1)c(=O)n2C	none
Cc1c(NC(=O)C(C)OC(=O)c2cc(-c3cccc4ccccc34)nc3ccccc23)c(=O)n(-c2ccccc2)n1C (centres undefined)	PAD4 FP inh 19 | PAD4 confirm inactive
CCOCc1cnc(C)nc1NCC(=O)c1c(C)[nH]c2cc(C)ccc12	none
CN(C)CC(C)(C)CNS(=O)(=O)c1ccc(Cl)s1	none
CCCNC(=O)c1ccc(COc2ccc(CCC)cc2OC)o1	none
COc1cc(/C=C2\C(=O)N(CCC#N)N=C2C)c(Br)cc1OC(C)C	GSTO1 counter 36.0, PAD4 FP inh 70.5 | PAD4 confirm inactive
COc1ccc(-c2cc(C(=O)OC(C)C(=O)Nc3c(C)n(C)n(-c4ccccc4)c3=O)c3ccccc3n2)cc1 (centres undefined)	none
Cc1sc2ccc3sccc3c2[n+]1C	PAD4 FP inh 17 | PAD4 confirm inactive
Cc1ccc(C=Nc2cccnc2N)cc1	PAD4 FP inh 15 | PAD4 confirm inactive
CCN(C(=O)COC(=O)CSc1ccc(F)cc1)c1c(N)n(Cc2ccccc2)c(=O)[nH]c1=O	none (no result: Fam108B counter, GSTO1 counter)
COc1cc(/C=C/C(=O)OCC(=O)N(C)Cc2ccccc2)cc(OC)c1OC	PAD4 FP inh 26 (no result: Fam108B counter, LYPLA2 inh, GSTO1 counter, PME-1 inh, LYPLA1 counter) | PAD4 confirm inactive
O=C(COC(=O)CCSc1ccc(F)cc1)NCc1ccc(F)cc1	none (no result: Fam108B counter, LYPLA2 inh, GSTO1 counter, PME-1 inh, LYPLA1 counter)
Cc1nnc(N/N=C/c2ccccc2F)n1N	PAD4 FP inh 31 | PAD4 confirm inactive
COc1ccc(C=Nc2cccnc2N)cc1	PAD4 FP inh 34 | PAD4 confirm inactive
COc1cc(/C=N/NC(=O)Nc2ccccc2)ccc1OC(C)=O	none
COc1ccc(CCNC(=O)c2c[nH]c3ccc(F)cc3c2=O)cc1OC	PAD4 FP inh 83.2 | PAD4 confirm inactive
COC(=O)[C@H](CC(C)C)NC(=O)NCc1ccc(Cl)cc1	none
N#CCCn1[nH]c(-c2ccccc2)cc1=O	GSTO1 counter 39, PAD4 FP inh 51 | PAD4 confirm inactive
Nc1ccc(-c2c3ccc(=O)cc-3oc3cc(O)ccc23)cc1C(=O)O	PAD4 FP inh 22.5 | PAD4 confirm 33.4
CCc1ccc2c(c1)C(=O)C(=O)N2CCS(=O)(=O)c1ccccc1	none
CS(=O)(=O)c1cccc(C(=O)Nc2cccc(-c3nc4ccccc4[nH]3)c2)c1	PAD4 FP inh 20.4 | PAD4 confirm 16.4
CC(C)c1ccc(N(C(=O)c2cc3ccccc3oc2=O)C2C=CS(=O)(=O)C2)cc1 (centres undefined)	PAD4 FP inh 17 | PAD4 confirm inactive
Cc1ccc(C(=O)Nc2nc3ccccc3c(=O)s2)cc1	PAD4 FP inh 15 | PAD4 confirm inactive
Cc1cc(C(=O)OCC(=O)Nc2cc(S(=O)(=O)N(C)C)ccc2Cl)c2ccccc2n1	none
Cc1nnc(N/N=C/c2ccco2)n1N	GSTO1 counter 38, PAD4 FP inh 23 | PAD4 confirm inactive
